Compound activity from PubChem BioAssay.
Pol kappa inh – blocks human DNA polymerase kappa activity | purified Pol kappa, fluorescent DNA synthesis assay, 10 min | 0.53% of 400,000 active | AID 588579 | Q9UBT6 | Potency, µM (top dose mostly 107 µM), actives largely listed as inhibitors
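Kinetic fluorescence readout at 0 and 10 min followed reaction start with substrate at 50 nM final. Beforehand, enzyme (10 nM Pol kappa) stood 15 min with compound at room temperature; buffer-only wells were negative controls.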
Pol beta inh – DNA polymerase beta (human) inhibition | P06746 | Pol beta primer extension/strand displacement, fluorescence kinetic | Potency, µM (doses to about 114 µM), usual class: inhibitors | 1.3% of 340,000 active | AID 485314
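Enzyme-only controls used 10 nM Pol beta; buffer lacking enzyme served as negative control. Compound preincubated 15 min, then 50 nM substrate added; 0 and 10 min reads at room temperature.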
POLI inh – inhibitors of human DNA polymerase iota | AID 588590 | Q9UNA4 | Potency, µM (doses to about 115 µM), usual class: inhibitors | 1% of 390,000 active | Pol iota fluorescent replication assay, 10 min
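Pol iota at 10 nM preincubated 15 min with compounds at room temperature; reaction started with fluorescent substrate, 50 nM final. Fluorescence read kinetically at 0 and 10 min; buffer-only wells as negative control.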
GLS inhibitor – blocks human kidney-isoform glutaminase activity | GLS enzymatic activity, qHTS titration | O94925 | AID 624170 | 0.21% of 410,000 active | Potency, µM (titrated, usually from 45.5 µM), actives largely listed as inhibitors
Target sequence (O94925 whole entry, looked up, canonical isoform): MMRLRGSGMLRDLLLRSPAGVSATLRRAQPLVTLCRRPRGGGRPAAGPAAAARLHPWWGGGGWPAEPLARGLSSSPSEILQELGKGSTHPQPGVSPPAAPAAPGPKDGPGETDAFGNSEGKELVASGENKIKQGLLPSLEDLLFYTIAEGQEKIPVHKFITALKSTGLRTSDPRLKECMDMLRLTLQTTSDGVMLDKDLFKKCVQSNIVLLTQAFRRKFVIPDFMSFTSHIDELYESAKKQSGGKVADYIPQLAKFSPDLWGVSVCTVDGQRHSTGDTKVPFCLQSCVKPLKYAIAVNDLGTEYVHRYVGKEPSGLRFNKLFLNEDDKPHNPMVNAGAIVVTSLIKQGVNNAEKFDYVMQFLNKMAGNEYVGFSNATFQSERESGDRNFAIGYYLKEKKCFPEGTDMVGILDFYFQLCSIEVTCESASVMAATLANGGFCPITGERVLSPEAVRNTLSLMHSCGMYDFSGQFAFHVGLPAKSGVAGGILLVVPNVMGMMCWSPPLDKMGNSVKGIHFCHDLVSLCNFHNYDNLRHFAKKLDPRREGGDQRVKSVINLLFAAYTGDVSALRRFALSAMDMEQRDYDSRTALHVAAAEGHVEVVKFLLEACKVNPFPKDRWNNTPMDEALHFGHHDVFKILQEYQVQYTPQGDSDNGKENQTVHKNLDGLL
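hKGA in 45 mM KH2PO4 (pH 8.2), 0.02% Tween-20 with compound, then 1mM L-Glutamine (stock as added) plus glutamate oxidase/HRP/Amplex red coupling mix. Fluorescence read initially and after 30 min at RT; signal change reflects glutamate formation.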
POLH inh – inhibitors of human DNA polymerase eta. Q9Y253. recombinant Pol eta, fluorescent DNA replication assay. Potency, µM (top dose mostly 114 µM), hits mostly inhibitors. 1.2% of 390,000 active
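Pol eta at 10 nM preincubated with compounds 15 min at room temperature; reaction started with fluorescent substrate (50 nM final) and read kinetically at 0 and 10 min.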
APEX1 inh – blocks human APE1 abasic DNA cleavage; P27695; recombinant APE1, TAMRA/BHQ-2 abasic DNA cleavage fluorescence; Potency, µM (doses to about 65.8 µM), actives largely listed as inhibitors; 0.35% of 350,000 active; also: nearly all actives have a fitted effect of over 55% in size
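APE1 at 0.75 nM final was preincubated with compound 15 min at room temperature, then 50 nM double-stranded THF abasic-site substrate (5'-TAMRA/3'-BHQ-2) was added. Fluorescence (ex 525/em 598 nm) was read kinetically; third-minus-first read gave activity.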
Large screens that a line does not name were inactive. Compounds with a hit are over-represented: about 2.4% of the library has one in this group of screens. Calls follow the shape of the dose curve; as a rule, active = well fitted curve in the direction sought with a large enough effect; inconclusive = small, poorly fitted or top-dose-only effect, or another doubt; inactive = no such curve, though single readings can be large; an effect the other way counts as inactive or inconclusive.

O=[N+]([O-])c1cccc2c(S(=O)(=O)N3CCOCC3)cccc12	Pol beta inh inconclusive, POLI inh inconclusive, POLH inh inconclusive, APEX1 inh 11µM
Cc1ccc(C(=O)N2CCN(c3ccc([N+](=O)[O-])cc3)CC2)o1	Pol beta inh 89µM
O=C(CN1CCN(c2ccc(O)cc2)CC1)N1CCc2ccccc21	POLI inh inconclusive, GLS inhibitor 8.9µM
Fc1ccc(C2=Nc3cccc4cccc(c34)N2)cc1	none
Cc1ccc(NC(=O)c2cc(S(=O)(=O)N3CCCC3)cn2C)cc1C	none
O=C(Nc1ccc(F)cc1F)c1cccc2c1C(=O)N(C1CCCCC1)C2	Pol beta inh 13µM, POLI inh inconclusive (no result: APEX1 inh)
CCN(CC)S(=O)(=O)c1cc(NC(=O)CSc2nnc(N)s2)ccc1C	none (no result: Pol beta inh)
CCC(=O)OCOc1ccc(/C=C2/CCC(CN(C)C)C2=O)cc1 (stereo unspecified)	POLI inh inconclusive, GLS inhibitor inconclusive, POLH inh 13µM (no result: Pol beta inh, APEX1 inh)
CC(C)c1nnc(NC(=O)Cc2cccs2)s1	none
O=C(CSc1nc(-c2ccccc2)cs1)N1CCc2ccccc21	none (no result: GLS inhibitor)
O=C(Nc1ccnn1C1CCN(Cc2ccccc2OC(F)F)CC1)c1cccc(F)c1	none
O=C1Cc2cccc(=O)c(O)c2C(=O)O1	GLS inhibitor 4µM, POLH inh 8.9µM (no result: Pol kappa inh, Pol beta inh, POLI inh, APEX1 inh)
O=C(Nc1nc(-c2ccncc2)cs1)c1ccco1	Pol beta inh 39.8µM, POLI inh inconclusive, POLH inh inconclusive
O=C(CCC1CCCN(C(=O)c2ccc3c(c2)OCO3)C1)N1CCN(c2ccccn2)CC1 (stereo unspecified)	none
C#CCOCCOCCOCCNc1nc(N2CCN(C(=O)Cn3cc(CCO)nn3)CC2)nc(N2CCN(C(=O)[C@H]([C@@H](C)CC)n3cc(CCCN=C(N)N)nn3)CC2)n1	none (no result: Pol beta inh, APEX1 inh)
Cc1ccc2c(c1)-c1onc(C(=O)N3CCN(c4cccc(C)c4C)CC3)c1CO2	none (no result: APEX1 inh)
O=c1c2ccccc2oc2nc(-c3ccco3)n(-c3ccccc3)c(=O)c12	none
Cc1ccc2occ(C3N[C@H](C(=O)O)CS3)c(=O)c2c1 (stereo partly specified)	POLI inh 10µM, POLH inh inconclusive
CCOc1ccc(C(=O)Nc2cccc(NC(=O)c3ccco3)c2)cc1Cl	POLI inh 89µM (no result: APEX1 inh)
CC(=O)COC(=O)c1ccc2noc(-c3ccccc3)c2c1	Pol beta inh 44.7µM, POLH inh inconclusive
Cc1ccccc1NS(=O)(=O)c1ccc(C(=O)N(C)CC(=O)Nc2ccccc2Br)cc1	none (no result: Pol beta inh)
O=C(CCC1CCCCC1)NCc1ccncc1	none
O=C(Nc1ccccc1)c1ccc(-c2ccccc2)s1	none
COc1ccc(Cl)cc1C(=O)Nc1nc2ccccc2[nH]1	Pol beta inh 45µM, POLI inh 79µM
CCOC(=O)c1c(N2C(=O)Nc3cc(Cl)c(Cl)cc3N2O)sc2c1CCCCC2	Pol beta inh 50µM, POLH inh inconclusive
CN(C)CCOc1nc(-c2ccccc2)nc2c1oc1ccccc12	Pol beta inh 45µM, POLI inh inconclusive, POLH inh inconclusive
O=C(O)CCc1ccc(-c2cccs2)n1Cc1ccco1	Pol beta inh 50µM, POLI inh inconclusive, POLH inh inconclusive
O=C(C[n+]1cc(Br)cc2ccccc21)c1ccc(O)c(O)c1	Pol kappa inh 2.82µM, POLI inh inconclusive (no result: Pol beta inh, GLS inhibitor, POLH inh, APEX1 inh)
O=C(CSc1nnc(SCc2cccc3ccccc23)s1)N/N=C/c1c[nH]c2ccccc12	none
CC(=O)NN1C(=O)/C(=C\c2ccc(Br)o2)SC1=S	Pol kappa inh inconclusive, Pol beta inh 28µM, POLI inh inconclusive, POLH inh 25µM, APEX1 inh inconclusive
COc1ccc(N2CSC3=C(C#N)C(c4cccs4)CC(=O)N3C2)cc1 (stereo unspecified)	Pol beta inh 28µM
CCC(CO)Oc1cc(NCc2ccc(O)cc2)c2ncn(C(C)C)c2c1 (stereo unspecified)	none (no result: Pol beta inh)
Cc1c(C(=O)O)sc2nc(/C=C/c3cccc(F)c3)[nH]c(=O)c12	Pol beta inh 45µM, POLH inh 79µM, APEX1 inh inconclusive
CCCCCCCCCCCCCCCC[N+](C)(C)CC	GLS inhibitor inconclusive, POLH inh 89.1µM (no result: Pol beta inh)
COc1cc(NS(=O)(=O)c2ccc(NC(=O)/C(=C/c3ccccc3Cl)NC(=O)c3ccccc3)cc2)nc(OC)n1	POLH inh inconclusive
CCN1C(=O)/C(=C/c2cccs2)S/C1=N\S(=O)(=O)c1ccc(C)cc1	none
COc1ccc(CN(C(=O)/C=C/c2ccco2)C2CCS(=O)(=O)C2)cc1OC (stereo unspecified)	Pol kappa inh inconclusive, POLI inh 79µM
COc1cc(OC)cc(N2C(=O)CC(N3CCC(C(=O)N4CCCCC4)CC3)C2=O)c1 (stereo unspecified)	Pol beta inh 20µM, POLI inh inconclusive, POLH inh inconclusive, APEX1 inh inconclusive
CCCCC1C(=O)N(c2ccccc2)N(c2ccccc2)C1=O	POLI inh inconclusive
CCNC(=O)/C(C#N)=C/c1c(N2CCN(c3cccc(Cl)c3)CC2)nc2c(C)cccn2c1=O	none
CCN(c1ccccc1)S(=O)(=O)c1cc(C(=O)NCc2ccco2)ccc1C	POLI inh inconclusive, POLH inh 79.4µM (no result: Pol beta inh)
O=C1NC(c2cccc(Br)c2)=N/C1=C\c1ccco1	Pol beta inh 44.7µM, POLI inh 25.1µM
Oc1ccc(/C=N/Nc2ccnc3cc(Cl)ccc23)cc1O	Pol beta inh inconclusive, POLI inh inconclusive, POLH inh inconclusive, APEX1 inh inconclusive
COCCNC(=O)c1ccc(NS(C)(=O)=O)cc1	none
CCCCn1c(SCC(=O)NC(=O)NCc2ccco2)nc2cc(S(N)(=O)=O)ccc21	Pol kappa inh inconclusive, Pol beta inh 28µM, POLI inh inconclusive, POLH inh 79µM, APEX1 inh inconclusive
